Laboratory results taken from the supplement of paper PMC10338343.
± gives the standard deviation.

Experiments:
[1] = system: MILI (PIWIL2) piRISC loaded with piRNA #1 (26 nt); assay: pre-steady-state target cleavage rate (min^-1); guide: piRNA #1 5'p-UGAGGUAGUAGGUUGUAUAGUAUCCA; higher = faster piRNA-guided slicing of the target; conditions: auxiliary factor: 500 nM mouse GTSF1
Summary of the method: (§1)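 Cleave-'n-Seq: a transcribed, DNA-blocked target RNA library (0.1 nM) was mixed with 1 nM active affinity-purified piRISC carrying one synthetic guide, with or without 500 nM GTSF1 partner protein, in HEPES–potassium acetate buffer at 33 °C for 0–8 or 0–960 min. Uncleaved targets were sequenced and normalised to depth and to weakly complementary targets. Three trials were pooled, and k3 was capped at 0.0001 min^-1. The pre-steady-state cleavage rate came from a burst-and-steady-state fit.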

[2] = system: EfPiwi piRISC loaded with piRNA #1 (26 nt); assay: pre-steady-state target cleavage rate (min^-1); auxiliary factor: 500 nM Ephydatia muelleri Gtsf1; guide: piRNA #1 5'p-UGAGGUAGUAGGUUGUAUAGUAUCCA; MIWI and MILI are mouse PIWI proteins and EfPiwi is from a freshwater sponge; tags in brackets are library labels; higher = faster piRNA-guided slicing of the target
Summary of the method: as §1

Sequence | pre-steady-state target cleavage rate [1] | pre-steady-state target cleavage rate [2]
GGAGACCAUACUAUACAUCCAACUACCUCA | 0.00924 ± 0.0032 | 0.00245 ± 0.0022
GGAGCGGAUACUAUACAACCUACUACCUCA | 0.203 ± 0.013 | 0.141 ± 0.048
GGAGACCUUACUAUACAGCCUACUACCUCA | 0.116 ± 0.012 | 0.068 ± 0.028
GGAGUGGAUACUAAACUACCUACUACCUCA | 0.172 ± 0.011 | 0.00956 ± 0.0047
GGAGACCUAUCUAUACAUCCUAGUACCUCA | 0.0489 ± 0.012 | 0.00398 ± 0.0038
GGAGACGAUAACUAUACAACCUACUACCUCA | 0.116 ± 0.0099 | 0.0617 ± 0.023
GGAGAGGAUAUAUACAACCUACUACCUCA | 0.165 ± 0.014 | 0.00764 ± 0.0042
GGAGUGGUUACUAAACAACCUACUACCUCA | 0.161 ± 0.0092 | 0.00439 ± 0.0033
GGAGAGGAUACUAUUCAACCUACUAGCUCA | 0.063 ± 0.014 | 0.00239 ± 0.0015
GGAGACGAUUCUAUACAACCAACUACCUCA | 0.00752 ± 0.0023 | 0.00258 ± 0.0018
GGAGACCUAACUUUACAACCUAGUACCUCA | 0.0141 ± 0.0091 | 0.00417 ± 0.0038
GGAGAGGAUACUAUACAACCUACUACUUCA | 0.153 ± 0.015 | 0.121 ± 0.05
GGAGUGGAUACUAUACAACCAAGUACCUCA | 0.00277 ± 0.0018 | 0.00281 ± 0.0018
GGAGACCUAUCUUUUCAACCUACUACCUCA | 0.0272 ± 0.0082 | 0.00766 ± 0.0047
GGAGUGCAUACUAUACAUCCUACUACCUCA | 0.313 ± 0.015 | 0.0107 ± 0.0041
GGAGAGGAUACUAUACAACUUACUACCUCA | 0.0186 ± 0.0027 | 0.0083 ± 0.0042
GGAGACGAUACUAUUCAACGUACUACCUCA | 0.0257 ± 0.0034 | 0.00355 ± 0.0011
GGAGUGGAUACUAUACAACCUACUAACUCA | 0.018 ± 0.005 | 0.00991 ± 0.0043
GGAGAGGAUACUAUACAACGUACUACCUGA | 0.0116 ± 0.0027 | 0.00359 ± 0.0014
GGAGAGGAUACUAUUCAACCUACUACCUCA | 0.178 ± 0.011 | 0.012 ± 0.0057
GGAGACCUUACUAUUCAACCUACUACCUCA | 0.15 ± 0.012 | 0.00413 ± 0.0039
GGAGACCUAACAAUACAUCCUACUACCUCA | 0.191 ± 0.031 | 0.00431 ± 0.0035
GGAGUGGAUACUAAACAACGUACUACCUCA | 0.0219 ± 0.0031 | 0.00304 ± 0.0013
GGAGACGAUACUACUACAACCUACUACCUCA | 0.193 ± 0.015 | 0.0327 ± 0.012
GGAGUGGAUACUAUACUUCCUACUACCUCA | 0.202 ± 0.013 | 0.0195 ± 0.01
GGAGAGGAAACUAUACAAGCUACUACCUCA | 0.179 ± 0.031 | 0.00403 ± 0.0014
GGAGUGGAUAGUAUACAAGCUACUACCUCA | 0.0697 ± 0.01 | 0.00224 ± 0.0021

Sequence | pre-steady-state target cleavage rate [1] | pre-steady-state target cleavage rate [2]
GGAGAGGAUACUAAACAACGUACUACCUCA | 0.013 ± 0.0022 | 0.00367 ± 0.002
GGAGUGGAUACUAUACAACCUACUACCUGA | 0.0915 ± 0.011 | 0.0069 ± 0.0028
GGAGACCUUACUAUACAACCUACUACCUA | 0.152 ± 0.018 | 0.0485 ± 0.018
GGAGACCUUACUAUACAACCUAGUACCACA | 0.00907 ± 0.0036 | 0.00255 ± 0.0023
GGAGACCAUACUAUCACAACCUACUACCUCA | 0.136 ± 0.019 | 0.0399 ± 0.014
GGAGACCAAACUUUACAACCUACUACCUCA | 0.137 ± 0.034 | 0.011 ± 0.0057
GGAGACCAUACUAUACAACCUACUAACUCA | 0.0993 ± 0.021 | 0.00957 ± 0.0048
GGAGACCUAACUACACAACCUACUACCUCA | 0.166 ± 0.039 | 0.00487 ± 0.0033
GGAGACGAUACUAUUCAACCAACUACCUCA | 0.00612 ± 0.0026 | 0.00444 ± 0.002
GGAGAGGAUACUAAACAACCUACUACCUGA | 0.0485 ± 0.011 | 0.00273 ± 0.0018
GGAGAGGAUUGAAUACAACCUACUACCUCA | 0.0664 ± 0.0088 | 0.00721 ± 0.0044
GGAGACGUUACUAUACAACCUUCUACCUCA | 0.00861 ± 0.0028 | 0.00871 ± 0.0043
GGAGACCAUACUAUACAACCUACUGACCUCA | 0.0765 ± 0.017 | 0.0102 ± 0.0061
GGAGACGAUACUAUAGCAACCUACUACCUCA | 0.162 ± 0.013 | 0.00432 ± 0.0027
GGAGACGAUACUAUACAACCAACUACCACA | 0.00835 ± 0.0032 | 0.00406 ± 0.003
GGAGACGAUACUAUACAAGCUACUUCCUCA | 0.167 ± 0.016 | 0.00404 ± 0.0021
GGAGUGGAUACUAUACAACCUACUAGCUCA | 0.0481 ± 0.0088 | 0.00429 ± 0.0016
GGAGUGGAUACUAUUCAACCUAGUACCUCA | 0.0485 ± 0.0085 | 0.00286 ± 0.0013
GGAGACCUUACGAUACAACCUACUACCUCA | 0.152 ± 0.017 | 0.0548 ± 0.021
GGAGACCUAUGAAUCACAACCUACUACCUCA | 0.0111 ± 0.0034 | 0.00389 ± 0.0034
GGAGACCAUACUAUUCAACCUACUACCUGA | 0.114 ± 0.018 | 0.00313 ± 0.0026
GGAGAGGAUACUAUACAACCUACUACCAGA | 0.0384 ± 0.0076 | 0.00451 ± 0.0018
GGAGACGAUACUAUACAACCUACUACCCA | 0.107 ± 0.024 | 0.00543 ± 0.0019
GGAGUGGAUAGAAUACAACCUACUACCUCA | 0.156 ± 0.014 | 0.0062 ± 0.0044
GGAGACGAAACUAUACAUCCUACUACCUCA | 0.255 ± 0.026 | 0.00655 ± 0.0027
GGAGAGCAUACUAUACAAGCUACUACCUCA | 0.22 ± 0.015 | 0.00318 ± 0.0023
GGAGAGGAUUCUAUACAACGUACUACCUCA | 0.028 ± 0.0028 | 0.00249 ± 0.0021

Sequence | pre-steady-state target cleavage rate [1] | pre-steady-state target cleavage rate [2]
GGAGAGGAACUAUACAACCUACUACCUCA | 0.167 ± 0.013 | 0.00746 ± 0.0049
GGAGACCUAACUAUAACAACCUACUACCUCA | 0.0743 ± 0.018 | 0.00912 ± 0.005
GGAGACGAUACUAUACAACCUACUUCGUCA | 0.0101 ± 0.0048 | 0.00672 ± 0.0024
GGAGAGGAUACUAUUCAACCUACUACCACA | 0.169 ± 0.017 | 0.00331 ± 0.0019
GGAGACCAUACUAACAACCUACUACCUCA | 0.114 ± 0.019 | 0.00859 ± 0.0041
GGAGACCUAACUAUACAACCUACUACCGUCA | 0.15 ± 0.034 | 0.0162 ± 0.0091
GGAGACCUUACUAUGACAACCUACUACCUCA | 0.179 ± 0.018 | 0.00456 ± 0.0042
GGAGUGGAAACUAUACUACCUACUACCUCA | 0.193 ± 0.016 | 0.00676 ± 0.0042
GGAGACCAUACUAUACAACCUUCUUCCUCA | 0.00848 ± 0.0038 | 0.00613 ± 0.0044
GGAGACGAUAGUAUACAACCUACAACCUCA | 0.106 ± 0.011 | 0.00195 ± 0.0018
GGAGUGGAUACUAUACAACCUACUACAUCA | 0.0416 ± 0.0072 | 0.00707 ± 0.0031
GGAGACGAUAGUAUACAACCUAGUACCUCA | 0.0719 ± 0.011 | 0.00201 ± 0.0013
GGAGACCUAACUAUACAACGUAGUACCUCA | 0.00851 ± 0.0056 | 0.00322 ± 0.0027
GGAGAGGAUACUAUACAACCUACUACCCA | 0.0505 ± 0.014 | 0.0052 ± 0.0025
GGAGACGAUACUAUACAAUCUACUACCUCA | 0.131 ± 0.0093 | 0.00912 ± 0.0039
GGAGACCAUACUAUACAACCUACAUCCUCA | 0.1 ± 0.014 | 0.00325 ± 0.0028
GGAGACGUUACUAUACAACCUAGUACCUCA | 0.0428 ± 0.0087 | 0.00427 ± 0.0015
GGAGACCUAACUAUACAACCUACUACCUCC [g2:g21:cont:t1C] | 0.175 ± 0.03 | 0.00701 ± 0.0033
GGAGACAAUACUAUACAACCUACUACCUCA | 0.253 ± 0.021 | 0.0606 ± 0.023
GGAGUGGAUACUAUACGACCUACUACCUCA | 0.135 ± 0.0095 | 0.0922 ± 0.036
GGAGACCAUACUAUCCAACCUACUACCUCA | 0.178 ± 0.017 | 0.00636 ± 0.0033
GGAGUGGAUACUAUACAACCAUACUACCUCA | 0.00751 ± 0.003 | 0.00742 ± 0.0033
GGAGUCGAUACUAUACUACCUACUACCUCA | 0.19 ± 0.012 | 0.00591 ± 0.0029
GGAGACCAUUCUAUACAACCUACUACCUCA | 0.136 ± 0.013 | 0.0597 ± 0.02
GGAGACGAUACUAUACAACCUACAAGCUCA | 0.0171 ± 0.0086 | 0.00381 ± 0.0023
GGAGACCUUACUCAUACAACCUACUACCUCA | 0.122 ± 0.016 | 0.00389 ± 0.0032
